# Screening results from PubChem BioAssay.
# CYP2C19 activ = increases human CYP2C19 enzyme activity; recombinant CYP2C19, luciferin-H EGE luminescence; stronger effect = higher value; 0 = fully inhibited enzyme, 1 = untreated enzyme; AID 1025; P33261; activation factor at 5 µM; 96,000 tested, under 10 active;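 active = activation factor of at least 2 at 5 µM in the primary screen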;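 note: 0 = wells with 2.5 mM tranylcypromine and 1 = vehicle-only wells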
# Target sequence (P33261 whole entry, looked up): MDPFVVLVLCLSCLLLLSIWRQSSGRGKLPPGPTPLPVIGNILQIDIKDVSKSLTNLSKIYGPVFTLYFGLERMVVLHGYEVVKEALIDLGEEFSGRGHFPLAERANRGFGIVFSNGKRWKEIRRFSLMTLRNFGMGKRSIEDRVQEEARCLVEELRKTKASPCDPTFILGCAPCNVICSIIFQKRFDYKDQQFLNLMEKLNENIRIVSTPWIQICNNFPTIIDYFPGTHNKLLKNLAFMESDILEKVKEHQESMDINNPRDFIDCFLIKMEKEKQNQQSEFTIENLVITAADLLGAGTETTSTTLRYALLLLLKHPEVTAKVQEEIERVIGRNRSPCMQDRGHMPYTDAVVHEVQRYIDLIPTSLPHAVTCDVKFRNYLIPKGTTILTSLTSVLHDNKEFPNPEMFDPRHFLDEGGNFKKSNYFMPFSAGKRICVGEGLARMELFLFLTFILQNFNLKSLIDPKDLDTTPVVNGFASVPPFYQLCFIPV
# Measles CPE = protection of cells from measles virus; hit rate 1.5% among 140,000; protection (pct of control), % at 4 µM; Measles virus-infected cells, CPE protection, absorbance; in the data active = protection mostly above about 24%, no sharp cut-off; inactive = mostly below about 26%
# CYP2C19 inhib = blocks human cytochrome P450 2C19 | AID 778 | P33261 | CYP2C19 Supersomes, luciferin-H EGE luminescence, 30 min | inhibition, % at 5 µM | hit rate 21% among 96,000;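 active = CYP2C19 inhibition above a set limit at 5 µM in the primary screen, cut at about 50% in these data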;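 note: plate controls were negative control wells for no effect and 2.5 mM tranylcypromine positive control for full effect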
# CYP2C9 inh = blocks human cytochrome P450 2C9. CYP2C9 Supersomes, luciferin-H conversion, luminescence. inhibition, % at 5 µM. hit rate 20% among 96,000. AID 777;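 active = blocking of liver enzyme CYP2C9 beyond about 50% at 5 µM, limit read from the data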
# CYP2C9 act = activators of human CYP2C9; P11712; recombinant CYP2C9, luciferin-H conversion, luminescence; stronger effect = higher value; factor 1 = untreated enzyme, 0 = blocked; activation factor at 5 µM; hit rate 1.4% among 96,000;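 active = activation factor of 2 or more for CYP2C9 at a 5 µM dose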;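 note: 0 = sulfaphenazole-blocked wells and 1 = vehicle-only wells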
# Active calls of the source: *; · = not tested or not shown. Most compounds without a hit are left out; they make up all but 22% or so of the library.
SMILES,CYP2C19 activ,Measles CPE,CYP2C19 inhib,CYP2C9 inh,CYP2C9 act
O=C(Nc1cnc2ccccc2c1)c1ccco1,0.7,14,28,30,0.7
O=C(NCCCNC(=O)C(F)(F)C(F)F)C(F)(F)C(F)F,0.9,2,10,16,0.8
N#Cc1cccc(NC(=O)c2ccccc2C(=O)O)c1,1,41,1,-7,1.1
COc1ccc(NS(=O)(=O)c2ccc(OC)c(OC)c2)cc1OC,·,8,·,·,·
Clc1ccc(NC2(c3nnnn3C3CCCCC3)CCCCC2)cc1,1,50*,1,-9,1.1
COc1ccc(OC)c(NC(=S)NN2CCOCC2)c1,0.7,57*,30,3,1
COc1ccc(NC(=O)C2CCCN2C(=O)OCc2ccccc2)c(OC)c1 (configuration not stated),0.7,15,26,3,1
CC(C)C(=O)Nc1ccc(NC(=O)c2ccco2)cn1,0.9,55*,10,38,0.6
CC1Cc2ccccc2N1C(=O)C12CCC(C)(C(=O)C1)C2(C)C (configuration not stated),0.8,0,20,14,0.9
CN(C)S(=O)(=O)N1CCN(C(=O)N2CCCCC2)CC1,0.7,19,32,6,0.9
CCCCSc1nnc2n(CCc3ccccc3)c(=O)c3c4c(sc3n12)COC(C)(C)C4,0.2,26,80*,51*,0.5
CCOC(=O)COc1ccc(CCNC(C)=O)cc1,1.1,7,-13,-111,2.1*
COc1ccc(S(=O)(=O)Nc2ccc(F)c(F)c2)cc1Cl,0.4,4,61*,34,0.7
O=C(c1ccc2ccccc2c1)N1CCN(c2ccc([N+](=O)[O-])c(N3CCOCC3)c2)CC1,0.5,4,46,65*,0.3
O=C(CSc1nnnn1C1CCCCC1)Nc1ccc2c(c1)OCO2,0.8,12,25,53*,0.5
CCOC(=O)Cn1nc(-c2ccc(F)cc2)oc1=O,0.4,6,58*,44,0.6
O=C(Nc1ccc(Cc2ccncc2)cc1)C1CCC(N2C(=O)C3CC=CCC3C2=O)CC1 (configuration not stated),0.4,6,58*,67*,0.3
CCOC(=O)C1CCN(C(C(=O)Nc2ccc3c(c2)OCCO3)c2ccccc2)CC1 (configuration not stated),0.9,20,13,89*,0.1
COc1ccc(S(=O)(=O)N2CCCC2C(=O)Nc2ccc(C(C)=O)cc2)cc1 (configuration not stated),0.4,22,57*,30,0.7
COc1cccc(NC(=O)CSc2nnc(-c3cc(-c4ccccn4)nc4ccccc34)o2)c1,0.9,6,7,18,0.8
O=C(NCc1n[nH]c(=S)n1-c1ccc(F)cc1)c1ccc(S(=O)(=O)N2CCCC2)cc1,1,2,3,3,1
Cc1occc1-c1nnc(SCc2nnc(-c3ccc(Cl)cc3)o2)n1C,·,25,·,·,·
COCCN1C(=O)c2ccc(C(=O)O)cc2C1=O,0.9,19,15,55*,0.5
O=S(=O)(Nc1nc2ccccc2nc1N1CCN(c2ccccn2)CC1)c1ccc(Cl)cc1,0.7,6,34,100*,0
COc1nnc(-c2ccc(N3CCOCC3)c(NC(=O)c3ccco3)c2)c2ccccc12,0.8,3,25,65*,0.3
SMILES,CYP2C19 activ,Measles CPE,CYP2C19 inhib,CYP2C9 inh,CYP2C9 act
COc1ccc(C(CC(=O)NCCN2CCOCC2)NS(=O)(=O)c2ccc(C)cc2)cc1 (configuration not stated),0.8,17,18,-7,1.1
Cc1nc(SCC(=O)NCCc2ccccc2)nc(C)c1C,0.2,12,80*,-7,1.1
O=C(NCc1ccccc1)c1cccc(NC(=O)c2ccco2)c1,0.4,4,56*,85*,0.1
COCCNC(=S)N1CCN(C(=O)C(=O)Nc2ccc(C(=O)OC)cc2)CC1,·,6,·,·,·
COC(=O)c1cc2oc3ccccc3c2n1CC(=O)Nc1ccccc1OC,0.9,10,14,14,0.9
O=C1OCCC1Sc1nnc(-c2ccccc2Br)n1Cc1ccccc1 (configuration not stated),·,36,·,·,·
CSc1ccccc1NC(=O)c1ccc(C)o1,0.7,6,28,6,0.9
CCOC(=O)c1nnn(-c2ccc(OC)cc2)c1N,·,19,·,·,·
CCCCCCC1C(C#N)=C(N)OC2=C1C(=O)CCC2 (configuration not stated),0.3,4,73*,75*,0.2
CCc1ccc(C2C3=C(CC(C)(C)CC3=O)OC3=C2C(=O)CC(C)(C)C3)cc1,·,7,·,·,·
COc1ccc(CNC(=O)C(c2ccncc2)N(C(=O)Cc2cccs2)c2ccccc2C)cc1 (configuration not stated),0.5,19,54*,28,0.7
CCCCCCN=CC1=C(O)CC(C)(C)CC1=O,0.8,11,21,18,0.8
CCOC(=O)c1cc(C)n(Cc2cccc(OC)c2OC)c1C,0.8,11,17,43,0.6
COCCn1c(Cc2ccccc2)nnc1SCC(=O)NC(C)(C)C,0.6,0,44,4,1
CC1(C)CC(CC(=O)O)(c2ccc(F)cc2)CCO1 (configuration not stated),1,8,5,13,0.9
CCOC(=O)C(C(=O)OCC)C(C)(C)/C(C)=N\Nc1ccc([N+](=O)[O-])cc1[N+](=O)[O-],·,31,·,·,·
Cc1nn(C)c(C)c1NC(=O)CSc1nc(-c2ccccc2Cl)nc2c1cnn2-c1ccccc1,1,11,-4,50,0.5
O=C(Cc1ccccc1)Nc1ccc(C(=O)O)cc1,·,12,·,·,·
O=S(=O)(c1ccc(F)cc1)N1CCC(O)(c2ccc3c(c2)OCO3)CC1,0.3,6,71*,8,0.9
CCOC(=O)c1c(C)[nH]c(C(=O)CSc2nc3ccccc3o2)c1C,0.9,7,8,34,0.7
O=C(Nc1ccc2c(c1)OCCO2)c1cccc(S(=O)(=O)N2CCCCC2)c1,0.6,4,41,63*,0.4
CCOc1ccc(OCC(=O)c2c(O)c3ccccc3oc2=O)cc1,1,7,-1,91*,0.1
O=C(c1ccccc1)N(CCN1CCOCC1)C1(C(=O)Nc2ccccc2)CCCCC1,0.3,19,69*,23,0.8
COc1cc(OC)cc(C(=O)N2CCN(Cc3ccccc3C(F)(F)F)CC2)c1,0.2,20,78*,30,0.7
Cc1ccc(-c2onc3ccc(Cl)cc23)cc1,·,3,·,·,·
CCCCSc1nc(C)cc(C)c1S(=O)(=O)c1ccccc1C,0.3,6,75*,39,0.6
